# Measurements reported in PubChem BioAssay (Tox21).
# Records with an inconclusive call do not appear. A call without a number means that no potency is given here. Activity calls are given as the source filed them. Unless noted, the call rests on the fitted dose curve; in most records, active means well fitted curve in the direction sought with a large enough effect in the repeat runs; inconclusive means weak or mixed curves; inactive means no such curve, though single readings can be large; an effect the other way counts as inactive or inconclusive.
# Columns and labels:
# [1] = qHTS assay to identify small molecule antagonists of the glucocorticoid receptor (GR) signaling pathway - cell viability counter screen (AID 720693); further: nearly all actives have a fitted effect of over 55% in size
# [2] = qHTS assay for identifying genotoxic compounds that show differential cytotoxicity against isogenic chicken DT40 cell lines with known DNA damage response pathways - wild type cell line (AID 743012); further: nearly all actives have a fitted effect of over 60% in size; further: potency means the concentration at half of the fitted maximal effect
# Method in brief: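 Quantitative HTS on parental DT40 cells: 40 h compound treatment at 37 C/5% CO2, with viability then determined by CellTiter-Glo luminescence. Values serve as the DNA repair-proficient reference for differential cytotoxicity.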
# [3] = qHTS assay for identifying genotoxic compounds that show differential cytotoxicity against isogenic chicken DT40 cell lines with known DNA damage response pathways - Rev3 mutant cell line (AID 743014); further: nearly all actives have a fitted effect of over 55% in size; further: potency means the concentration at half of the fitted maximal effect
# [4] = qHTS assay for identifying genotoxic compounds that show differential cytotoxicity against isogenic chicken DT40 cell lines with known DNA damage response pathways - Rad54/Ku70 mutant cell line (AID 743015); further: nearly all actives have a fitted effect of over 60% in size; further: potency means the concentration at half of the fitted maximal effect
# [5] = qHTS assay to identify small molecule antagonists of the androgen receptor (AR) signaling pathway - cell viability counter screen (AID 743033; further: nearly all actives have a fitted effect of over 45% in size)
# [6] = molecular target: Androgen receptor (Homo sapiens) (UniProt P10275); assay: qHTS assay to identify small molecule antagonists of the androgen receptor (AR) signaling pathway (AID 743035; active means well fitted inhibition curve with a large enough effect in the signal ratio in the repeat runs, not every such curve was filed as active; the % refers to the signal ratio)
# Method in brief: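 Cell line: GeneBLAzer AR-UAS-bla GripTite (HEK293). Stimulus: R1881 added after compound. Exposure: 16 h, 37C, 5% CO2. Readout: LiveBLAzer B/G FRET fluorescence after 2 h at room temperature.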
# [7] = molecular target: Androgen receptor (Homo sapiens) (UniProt P10275); assay: qHTS assay to identify small molecule agonists of the androgen receptor (AR) signaling pathway (AID 743036; active means well fitted activation curve with a large enough effect in the signal ratio in the repeat runs, with a control signal flat, not every such curve was filed as active; the % refers to the signal ratio)
# Method in brief: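 Following a 4 h settling period, AR-UAS-bla HEK293 cells were dosed with compounds for 16 h at 37C. A 2 h room-temperature incubation with LiveBLAzer B/G FRET substrate preceded the fluorescence measurement.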
# [8] = molecular target: Androgen receptor (Homo sapiens) (UniProt P10275); assay: qHTS assay to identify small molecule agonists of the androgen receptor (AR) signaling pathway using the MDA cell line (AID 743040; further: nearly all actives have a fitted effect of over 20% in size; further: potency means the concentration at half of the fitted maximal effect)
# Method in brief: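 Human breast carcinoma MDA-kb2 reporter cells (MMTV-luc, AR/GR elements) were treated for 16 h at 37C in 0% CO2 following a 5 h settling period. Signal was quantified by ONE-Glo luminescence.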
# [9] = qHTS assay to identify small molecule antagonists of the androgen receptor (AR) signaling pathway using the MDA cell line - cell viability counter screen (AID 743041; further: nearly all actives have a fitted effect of over 45% in size)
# Method in brief: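 Same-well cytotoxicity was assessed by CellTiter-Fluor in MDA-kb2 AR-luc cells after 16 h of compound treatment under R1881 agonism.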
# [10] = molecular target: Androgen receptor (Homo sapiens) (UniProt P10275); assay: qHTS assay to identify small molecule antagonists of the androgen receptor (AR) signaling pathway using the MDA cell line (AID 743042; further: nearly all actives have a fitted effect of over 55% in size)
# Method in brief: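 MDA-kb2 breast carcinoma cells carrying MMTV-luciferase (AR/GR responsive) were co-treated with compounds and the agonist R1881 for 16 h at 37C. Inhibition read as ONE-Glo luminescence; CellTiter-Fluor fluorescence measured in parallel for cytotoxicity.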
# [11] = qHTS assay to identify small molecule antagonists of the thyroid receptor (TR) signaling pathway - cell viability counter screen (AID 743064); further: nearly all actives have a fitted effect of over 50% in size; further: potency means the concentration at half of the fitted maximal effect
# Method in brief: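 CellTiter-Fluor readout, 30 min at 37 °C/5% CO2, following 23.5 h incubation of GH3.TRE-Luc cells with test compound and 1 nM T3 (final).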
# [12] = qHTS assay to identify small molecule antagonists of the thyroid receptor (TR) signaling pathway (AID 743065); further: series mostly up to about 70 µM; nearly all actives have a fitted effect of over 55% in size
# Method in brief: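 GH3.TRE-Luc rat pituitary cells (two TREs driving luciferase) were dosed with compound, then stimulated with 1 nM T3 (final) for 23.5 h at 37 C. ONE-Glo luminescence was the read-out, with CellTiter-Fluor fluorescence as the cytotoxicity counter-screen.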
# [13] = tested on: thyroid hormone receptor (rat, GH3 cells); assay: qHTS assay to identify small molecule agonists of the thyroid receptor (TR) signaling pathway (AID 743066; calls by dose curve)
# [14] = molecular target: Estrogen receptor (Homo sapiens) (UniProt P03372); assay: qHTS assay to identify small molecule antagonists of the estrogen receptor alpha (ER-alpha) signaling pathway (AID 743069; active means well fitted curve in the direction sought with a large enough effect in the signal ratio in the repeat runs, not every such curve was filed as active; the % refers to the signal ratio)
# Method in brief: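 Reporter cells (ER-alpha-bla, HEK293 background) are conditioned overnight in stripped-serum medium (2% charcoal-stripped FBS). Compound and 17beta-estradiol exposure runs 18 hr at 37C, 5% CO2.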
# [15] = qHTS assay to identify small molecule antagonists of the estrogen receptor alpha (ER-alpha) signaling pathway - cell viability counter screen (AID 743074; calls by dose curve;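 further: HEK293 cells carrying ER-alpha-UAS-bla reporter stimulated with 17beta-estradiol; nearly all actives have a fitted effect of over 45% in size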)
# [16] = molecular target: Estrogen receptor (Homo sapiens) (UniProt P03372); assay: qHTS assay to identify small molecule agonists of the estrogen receptor alpha (ER-alpha) signaling pathway (AID 743075; calls by dose curve;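 further: HEK293 GripTite cells with ER-alpha and UAS-driven beta-lactamase reporter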)
# [17] = molecular target: Estrogen receptor (Homo sapiens) (UniProt P03372); assay: qHTS assay to identify small molecule agonists of the estrogen receptor alpha (ER-alpha) signaling pathway using the BG1 cell line (AID 743079); further: nearly all actives have a fitted effect of over 20% in size
# [18] = qHTS assay to identify small molecule antagonists of the estrogen receptor alpha (ER-alpha) signaling pathway using the BG1 cell line (AID 743080; calls by dose curve;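 further: BG1 cells stimulated with 17beta-estradiol alongside compound; series mostly up to about 70 µM; nearly all actives have a fitted effect of over 25% in size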)
# Method in brief: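 BG1Luc4E2, endogenous ER-alpha, 4xERE-luc; 5 d charcoal-stripped FBS, phenol red free; 24 h plating; cpd + 17beta-estradiol 21.5 h, 37 C/5% CO2; CellTiter-Fluor viability 30 min, then ONE-Glo luciferase 30 min RT.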
# [19] = qHTS assay to identify small molecule antagonists of the estrogen receptor alpha (ER-alpha) signaling pathway using the BG1 cell line - cell viability counter screen (AID 743081);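 further: compound given together with 17beta-estradiol as the ER stimulus; series mostly up to about 70 µM; nearly all actives have a fitted effect of over 45% in size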
# Aromatase (Homo sapiens) = Aromatase (Homo sapiens) (UniProt P11511); assay: qHTS assay to identify aromatase inhibitors (AID 743083)
# Sequence of Aromatase (Homo sapiens) (P11511 whole entry, looked up): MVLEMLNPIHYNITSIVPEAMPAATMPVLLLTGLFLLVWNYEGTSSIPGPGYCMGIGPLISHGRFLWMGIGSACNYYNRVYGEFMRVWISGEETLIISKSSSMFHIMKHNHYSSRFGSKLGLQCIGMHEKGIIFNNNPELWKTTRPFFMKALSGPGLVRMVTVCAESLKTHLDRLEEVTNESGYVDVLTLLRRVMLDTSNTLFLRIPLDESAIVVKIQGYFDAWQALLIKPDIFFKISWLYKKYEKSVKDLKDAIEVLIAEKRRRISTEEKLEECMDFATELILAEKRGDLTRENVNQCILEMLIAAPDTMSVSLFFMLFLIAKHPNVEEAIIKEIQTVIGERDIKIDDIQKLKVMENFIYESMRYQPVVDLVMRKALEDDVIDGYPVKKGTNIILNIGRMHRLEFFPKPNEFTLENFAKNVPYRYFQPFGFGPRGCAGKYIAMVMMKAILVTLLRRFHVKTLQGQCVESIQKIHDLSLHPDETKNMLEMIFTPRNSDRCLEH
# Sequence of Androgen receptor (Homo sapiens) (P10275 whole entry, looked up): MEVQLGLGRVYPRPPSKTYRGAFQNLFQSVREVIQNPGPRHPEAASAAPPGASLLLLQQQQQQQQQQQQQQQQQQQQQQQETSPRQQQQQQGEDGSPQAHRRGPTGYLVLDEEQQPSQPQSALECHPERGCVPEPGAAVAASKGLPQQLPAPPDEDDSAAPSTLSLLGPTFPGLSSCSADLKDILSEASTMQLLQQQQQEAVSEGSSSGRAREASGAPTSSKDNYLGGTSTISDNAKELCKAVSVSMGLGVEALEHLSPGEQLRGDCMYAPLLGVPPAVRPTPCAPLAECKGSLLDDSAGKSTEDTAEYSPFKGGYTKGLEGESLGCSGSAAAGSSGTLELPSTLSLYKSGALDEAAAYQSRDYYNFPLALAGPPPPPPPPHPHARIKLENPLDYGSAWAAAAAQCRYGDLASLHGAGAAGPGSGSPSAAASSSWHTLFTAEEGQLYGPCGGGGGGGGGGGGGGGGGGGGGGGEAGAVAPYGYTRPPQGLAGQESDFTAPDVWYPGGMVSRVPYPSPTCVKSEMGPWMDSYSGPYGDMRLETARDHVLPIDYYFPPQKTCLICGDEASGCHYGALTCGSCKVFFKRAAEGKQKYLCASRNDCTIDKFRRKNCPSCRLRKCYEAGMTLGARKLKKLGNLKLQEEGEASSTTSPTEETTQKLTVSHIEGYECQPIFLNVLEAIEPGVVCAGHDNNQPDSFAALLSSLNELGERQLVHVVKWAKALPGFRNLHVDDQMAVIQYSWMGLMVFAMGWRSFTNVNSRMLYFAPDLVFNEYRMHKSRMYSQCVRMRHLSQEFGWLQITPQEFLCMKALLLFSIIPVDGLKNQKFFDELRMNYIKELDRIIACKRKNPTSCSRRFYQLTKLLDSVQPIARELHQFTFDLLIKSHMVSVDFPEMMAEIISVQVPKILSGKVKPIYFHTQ
# Sequence of Estrogen receptor (Homo sapiens) (P03372 whole entry, looked up): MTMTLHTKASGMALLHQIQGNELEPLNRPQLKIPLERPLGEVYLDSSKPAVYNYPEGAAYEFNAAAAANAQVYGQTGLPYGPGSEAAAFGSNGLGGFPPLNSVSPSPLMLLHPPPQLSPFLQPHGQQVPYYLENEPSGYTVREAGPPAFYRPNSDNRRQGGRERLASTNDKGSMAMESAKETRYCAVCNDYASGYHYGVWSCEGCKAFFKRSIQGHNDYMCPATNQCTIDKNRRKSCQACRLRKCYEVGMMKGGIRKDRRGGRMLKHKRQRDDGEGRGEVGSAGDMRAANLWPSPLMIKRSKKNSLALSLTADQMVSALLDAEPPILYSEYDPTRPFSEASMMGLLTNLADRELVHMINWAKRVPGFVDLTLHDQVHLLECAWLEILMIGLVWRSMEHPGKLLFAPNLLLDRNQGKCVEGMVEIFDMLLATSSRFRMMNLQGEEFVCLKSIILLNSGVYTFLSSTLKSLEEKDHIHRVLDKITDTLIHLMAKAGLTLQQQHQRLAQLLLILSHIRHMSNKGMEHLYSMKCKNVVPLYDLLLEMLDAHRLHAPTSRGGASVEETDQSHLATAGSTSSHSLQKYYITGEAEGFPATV
SMILES,outcome [1],Potency [2],Potency [3],Potency [4],outcome [5],Potency [6],outcome [7],Potency [8],Potency [9],outcome [10],Potency [11],Potency [12],outcome [13],Potency [14],Potency [15],outcome [16],Potency [17],outcome [18],Potency [19],Potency (Aromatase (Homo sapiens))
Cc1cc(S(=O)(=O)O)c(N)cc1Cl,inactive,inactive,inactive,inactive,inactive,inactive,inactive,inactive,inactive,inactive,inactive,inactive,inactive,inactive,inactive,inactive,inactive,inactive,inactive,inactive
Nc1cccc(S(=O)(=O)O)c1,inactive,inactive,inactive,inactive,inactive,inactive,inactive,inactive,inactive,inactive,inactive,inactive,inactive,inactive,inactive,inactive,inactive,inactive,inactive,inactive
OCCN(CCO)c1ccccc1,inactive,inactive,inactive,inactive,inactive,inactive,inactive,inactive,–,inactive,inactive,inactive,inactive,inactive,inactive,inactive,–,inactive,inactive,inactive
CN1CCN(C2=Nc3cc(F)ccc3Cc3ccccc32)CC1,inactive,11.9 µM (active),8.41 µM (active),23.7 µM (active),inactive,inactive,inactive,inactive,inactive,inactive,11.9 µM (active),–,inactive,inactive,inactive,inactive,–,inactive,inactive,inactive
C[C@@H]1CN(c2c(F)c(F)c3c(=O)c(C(=O)O)cn(C4CC4)c3c2F)C[C@H](C)N1,inactive,inactive,inactive,inactive,inactive,inactive,–,26.6 µM (active),inactive,inactive,–,–,inactive,inactive,inactive,inactive,inactive,inactive,inactive,inactive
Cc1cccc(C)c1NC(=O)CN1CCCCCC1,inactive,inactive,inactive,inactive,inactive,–,–,–,inactive,–,inactive,inactive,inactive,inactive,inactive,inactive,inactive,inactive,inactive,inactive
NS(=O)(=O)c1cc(-c2nn[nH]n2)c(NCc2cccs2)cc1Cl,inactive,inactive,inactive,inactive,inactive,–,–,–,inactive,–,inactive,inactive,inactive,inactive,inactive,inactive,inactive,inactive,inactive,inactive
N#Cc1ccc(C(c2ccc(C#N)cc2)n2cncn2)cc1,inactive,inactive,inactive,inactive,inactive,inactive,inactive,inactive,inactive,inactive,inactive,–,inactive,inactive,inactive,inactive,inactive,inactive,inactive,–
CCOc1ccccc1N,inactive,inactive,inactive,inactive,inactive,–,–,–,inactive,–,inactive,inactive,inactive,inactive,inactive,inactive,inactive,inactive,inactive,inactive
COC(C)CCO (configuration not stated),inactive,inactive,inactive,inactive,inactive,inactive,inactive,inactive,inactive,inactive,inactive,–,inactive,–,inactive,–,–,–,inactive,inactive
CCN(CC)CC1CCCCN1CC(=O)N1c2ccccc2C(=O)Nc2cccnc21 (configuration not stated),inactive,inactive,inactive,inactive,inactive,–,–,–,inactive,–,inactive,inactive,inactive,inactive,inactive,inactive,inactive,inactive,inactive,inactive
OC[C@H]1O[C@@H](O[C@H]2[C@H](O)[C@@H](O)[C@H](O)O[C@@H]2CO)[C@H](O)[C@@H](O)[C@H]1O,inactive,inactive,inactive,inactive,inactive,inactive,inactive,inactive,inactive,inactive,inactive,inactive,inactive,inactive,inactive,inactive,inactive,inactive,inactive,inactive
CCOC(=O)[C@H](CCc1ccccc1)N[C@@H](C)C(=O)N1Cc2cc(OC)c(OC)cc2C[C@H]1C(=O)O,inactive,inactive,inactive,inactive,inactive,–,–,–,inactive,–,inactive,inactive,inactive,inactive,inactive,inactive,inactive,inactive,inactive,inactive
CC(C)O,inactive,inactive,inactive,inactive,inactive,–,–,–,inactive,–,inactive,inactive,inactive,inactive,inactive,inactive,inactive,inactive,inactive,inactive
NCCCN1CCN(CCCN)CC1,inactive,inactive,inactive,inactive,inactive,inactive,inactive,inactive,inactive,inactive,inactive,inactive,inactive,inactive,inactive,inactive,inactive,inactive,inactive,inactive
